AI-2 QS mod = modulators of Vibrio harveyi AI-2 quorum sensing system | activity change, % at 7.5 µM | Vibrio harveyi JMH597 AI-2 luminescence/OD600 ratio, 9 h; stronger effect = lower value; strain lacks LuxN and CqsS sensors; 0 = neutral-control median | hit rate 0.4% among 300,000; in the data active = activity change below about -75%, passing the limit was not always enough; inconclusive = no clear call, values can overlap the other calls;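 also: luminescence divided by OD600 gain over 9 h not by final OD600 alone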
PvdQ inh = blocks Pseudomonas aeruginosa PvdQ acylase activity; purified PvdQ acylase, fluorescence plate reader; hit rate 0.063% among 340,000; inhibition, % at 10 µM; in the data active = inhibition above about 30%, passing the limit was not always enough; inconclusive = no clear call, values can overlap the other calls
Vif inh = HIV Vif inhibition; HEK293T cells, Vif self-association by quenched fluorescence, imaging, 24 h; inhibition, % at 7.49 µM; hit rate 0.35% among 340,000; AID 602346; in the data active = inhibition above about 50%, passing the limit was not always enough; inconclusive = no clear call, values can overlap the other calls; inactive = below about 31%
ERp5 inh = ERp5 (human) disulfide isomerase inhibition | ERp5 insulin aggregation, absorbance 650 nm, 90 min | hit rate 0.05% among 350,000 | Q15084 | inhibition, % at 9.99 µM;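 active = mean replicate inhibition above about 25%, with every replicate also reaching it, limit read from the data, passing the limit was not always enough; inconclusive = only one of those two criteria met; inactive = neither criterion met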
Target sequence (Q15084 whole entry, looked up): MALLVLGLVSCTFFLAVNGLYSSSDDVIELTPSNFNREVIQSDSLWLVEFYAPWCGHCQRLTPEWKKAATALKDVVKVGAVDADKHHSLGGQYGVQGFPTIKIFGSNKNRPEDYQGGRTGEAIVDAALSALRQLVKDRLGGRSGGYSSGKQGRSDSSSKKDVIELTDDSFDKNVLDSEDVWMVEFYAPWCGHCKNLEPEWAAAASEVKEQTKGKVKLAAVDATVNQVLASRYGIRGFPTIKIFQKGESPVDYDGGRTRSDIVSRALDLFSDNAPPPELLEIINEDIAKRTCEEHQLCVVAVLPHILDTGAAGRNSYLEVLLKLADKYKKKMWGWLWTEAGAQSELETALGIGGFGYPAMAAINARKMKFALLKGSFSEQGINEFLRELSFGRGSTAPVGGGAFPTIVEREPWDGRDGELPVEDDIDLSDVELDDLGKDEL
PDI inh = PDI (human) enzyme inhibition; hit rate 0.052% among 350,000; AID 588391; inhibition, % at 10 µM; PDI insulin aggregation turbidity, A650, 90 min; P07237;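 active = mean inhibition across replicates of 30% or more, whatever share of single replicates reach that level; inconclusive = mean inhibition below 30% while every single replicate reaches 30%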
JMH597 growth = retest Vibrio harveyi JMH597 growth inhibition; growth inhibition, % at 7.5 µM; shares compounds with AI-2 QS mod; AID 2726; OD600 absorbance, 9 h; lacks LuxN and CqsS sensors; hit rate 1% among 750;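 active = every replicate shows growth inhibition above 50%; inconclusive = at least half, but not all, replicates pass that cutoff; inactive = fewer than half of replicates pass it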
BB721 const-QS lum = retest counter-screen: BB721 constitutive quorum sensing luminescence decrease; hit rate 95% among 750; shares compounds with AI-2 QS mod; inhibition, % at 7.5 µM; Vibrio harveyi BB721 luminescence, 9 h;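 active = inhibition above about 80% in every replicate, not just on average, limit read from the data; inconclusive = at least half of replicates past the limit, but not all; inactive = fewer than half of replicates past the limit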
BB721 growth rt = retest: blocks Vibrio harveyi BB721 growth; shares compounds with AI-2 QS mod; OD600 absorbance, 9 h; growth inhibition, % at 7.5 µM; hit rate 3% among 750; AID 2728;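 active = every replicate shows growth inhibition above 50%; inconclusive = at least half but not all replicates above 50% inhibition; inactive = under half of replicates above 50% inhibition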
AI-2 QS JMH597 = Vibrio harveyi AI-2 signaling luminescence modulation – JMH597 strain, confirmation | AID 2736 | Vibrio harveyi JMH597 AI-2 quorum sensing luminescence, 9 h; luxN and CqsS knockout, AI-2 only | hit rate 97% among 750 | inhibition, % at 7.5 µM | shares compounds with AI-2 QS mod;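 active = every replicate shows more than 75% inhibition of signal versus neutral control wells; inconclusive = half to three quarters of replicates exceed 75% inhibition; inactive = fewer than half of replicates exceed 75% inhibition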
Large screens that a line does not name were inactive (follow-up assays come after a bar, where shown). Only some compounds are listed: those with a hit (about 0.64% of all), similar ones and a draw of the others.

CN1c2cccc3cccc(c23)N(C)C1(C)C	none (no result: ERp5 inh)
C[C@@H]1CN([C@@H](C)CO)C(=O)Cc2cc(NC(=O)c3ccncc3)ccc2O[C@@H]1CN(C)C(=O)Nc1ccc(C(F)(F)F)cc1	none (no result: AI-2 QS mod, PvdQ inh, Vif inh, PDI inh)
O=[N+]([O-])c1ccc(N/N=C/c2cccc(O)c2O)cc1	AI-2 QS mod -82 | JMH597 growth inactive | BB721 const-QS lum 93 | BB721 growth rt inactive | AI-2 QS JMH597 96
CCC(=O)N1C[C@@H](C)[C@H](OC)CN(C)C(=O)c2cc(NC(=O)C3CC3)ccc2OC[C@@H]1C	none (no result: AI-2 QS mod, PvdQ inh, Vif inh, PDI inh)
O=C1CC(SCCO)C(=O)N1c1ccc(Oc2ccccc2)cc1 (stereo not given)	AI-2 QS mod -83 | JMH597 growth inactive | BB721 const-QS lum 91 | BB721 growth rt inactive | AI-2 QS JMH597 92
Cc1ccc(NC(=O)Cn2nnc3ccccc3c2=O)cc1	AI-2 QS mod -84 | JMH597 growth inactive | BB721 const-QS lum 97 | BB721 growth rt inactive | AI-2 QS JMH597 98
O=C(/C=C/c1ccc(Br)cc1)NCc1cccs1	none
O=C(Nc1ccc(Nc2ccccc2)cc1)c1ccc(Cl)cc1	none
CC(C)NC(=O)N(C)C[C@H]1Oc2c(NC(=O)c3nc4ccccc4s3)cccc2C(=O)N([C@H](C)CO)C[C@@H]1C	none (no result: AI-2 QS mod, PvdQ inh, Vif inh, PDI inh)
Cc1ccc(SCCNS(=O)(=O)c2ccc(F)cc2)cc1	AI-2 QS mod -94 (no result: ERp5 inh) | JMH597 growth inactive | BB721 const-QS lum 94 | BB721 growth rt inactive | AI-2 QS JMH597 95
COc1cc(/C=N/NC(=O)Cn2cnc3ccccc3c2=O)ccc1O	AI-2 QS mod -89 | JMH597 growth inactive | BB721 const-QS lum 95 | BB721 growth rt inactive | AI-2 QS JMH597 97
COc1ccc(OCC(O)CN2CCc3ccccc3C2)cc1 (stereo not given)	none
CCOC(=O)C1CCN(C(=O)C2CCN(C(=O)c3ccc([N+](=O)[O-])cc3)CC2)CC1	none (no result: Vif inh, ERp5 inh)
O=C(Nc1ccc(Oc2cccc3ccccc23)cc1)c1ccco1	AI-2 QS mod -88 (no result: ERp5 inh) | JMH597 growth inactive | BB721 const-QS lum 95 | BB721 growth rt inactive | AI-2 QS JMH597 93
Cc1ccc(CNC(=O)/C=C/c2ccccc2Cl)cc1	AI-2 QS mod -93 (no result: ERp5 inh) | JMH597 growth inactive | BB721 const-QS lum 96 | BB721 growth rt inactive | AI-2 QS JMH597 97
COCC(=O)N(C)C[C@H]1Oc2cc(C#CCC3CCCC3)ccc2S(=O)(=O)N([C@@H](C)CO)C[C@@H]1C	none (no result: AI-2 QS mod, PvdQ inh, Vif inh, PDI inh)
CN(c1ccccc1)S(=O)(=O)c1cccc(NC(=O)Cn2cnc3ccccc3c2=O)c1	AI-2 QS mod -93 (no result: ERp5 inh) | JMH597 growth inactive | BB721 const-QS lum 99 | BB721 growth rt 88 | AI-2 QS JMH597 99
C[C@H](CO)N1C[C@H](C)[C@@H](CN(C)C(=O)Nc2ccccc2)Oc2ccc(NC(=O)Cn3cnnn3)cc2CC1=O	none (no result: AI-2 QS mod, PvdQ inh, Vif inh, PDI inh)
COC(=O)c1cccc(NC(=O)C(C)N2C(=O)c3ccccc3C2=O)c1 (stereo not given)	AI-2 QS mod -86 | JMH597 growth inactive | BB721 const-QS lum 95 | BB721 growth rt inactive | AI-2 QS JMH597 97
O=C(Cn1nnc(-c2ccccc2)n1)NNC(=O)c1ccccc1	none
COc1ccc(NC(=O)Nc2ccc3c(c2)CC(=O)N([C@@H](C)CO)C[C@@H](C)[C@H](CN(C)Cc2ccncc2)O3)cc1	none (no result: AI-2 QS mod, PvdQ inh, Vif inh, PDI inh)
CNC[C@@H]1Oc2ccc(NC(=O)Nc3cccc4ccccc34)cc2C(=O)N([C@H](C)CO)C[C@@H]1C	none (no result: AI-2 QS mod, PvdQ inh, Vif inh, PDI inh)
Clc1ccc(CON/C=N/c2ncnc3sccc23)c(Cl)c1	AI-2 QS mod -95 (no result: ERp5 inh) | JMH597 growth inactive | BB721 const-QS lum 90 | BB721 growth rt inactive | AI-2 QS JMH597 94
COC(=O)c1cccc(NC(=O)Cn2nnc3ccccc32)c1	AI-2 QS mod -84 (no result: ERp5 inh) | JMH597 growth inactive | BB721 const-QS lum 90 | BB721 growth rt inactive | AI-2 QS JMH597 93
COc1ccc(NC(=O)N(C)C[C@H]2OCCCC[C@@H](C)Oc3ccc(NC(=O)C4CCCCC4)cc3C(=O)N([C@H](C)CO)C[C@H]2C)cc1	none (no result: AI-2 QS mod, PvdQ inh, Vif inh, PDI inh)
O=C(Nc1ccc(Nc2ccccc2)cc1)c1ccccc1	AI-2 QS mod -91 (no result: PvdQ inh, Vif inh, PDI inh) | JMH597 growth inactive | BB721 const-QS lum 95 | BB721 growth rt inactive | AI-2 QS JMH597 96
COCCNC(=O)C[C@H]1CC[C@@H]2[C@H](COc3ccc(NC(=O)c4cnccn4)cc3C(=O)N2C)O1	none (no result: AI-2 QS mod, PvdQ inh, Vif inh, PDI inh)
O=C(Nc1ccc(OC(=O)c2ccco2)cc1)c1ccco1	none (no result: ERp5 inh)
Cc1noc(C)c1NC(=O)N(C)C[C@H]1OCCCC[C@@H](C)Oc2ccc(NC(=O)Cc3ccccc3)cc2C(=O)N([C@H](C)CO)C[C@H]1C	none (no result: AI-2 QS mod, PvdQ inh, Vif inh, PDI inh)
C[C@H](CO)N1C[C@H](C)[C@@H](CN(C)Cc2ccc(C(=O)O)cc2)OCCCC[C@H](C)Oc2ccc(NC(=O)Nc3ccccc3)cc2C1=O	none (no result: AI-2 QS mod, PvdQ inh, Vif inh, PDI inh)
COc1ccc(S(=O)(=O)Nc2ccc(-n3cccc3)cc2)cc1	AI-2 QS mod -96 | JMH597 growth inactive | BB721 const-QS lum 94 | BB721 growth rt inactive | AI-2 QS JMH597 99
Cc1cc(NC(=O)CSc2nc(C)c(C)c(=O)[nH]2)no1	none
O=C(Cn1nnc(-c2ccccc2)n1)c1ccccc1	AI-2 QS mod -94 | JMH597 growth inactive | BB721 const-QS lum 98 | BB721 growth rt inactive | AI-2 QS JMH597 99
O=[N+]([O-])c1ccc(N2CCCCCC2)c([N+](=O)[O-])c1	none (no result: ERp5 inh)
COc1ccc(NS(=O)(=O)c2ccc(N3C(=O)CCC3=O)cc2)cc1	none (no result: ERp5 inh)
NCCSC1CC(=O)N(c2ccc(Cl)c(Cl)c2)C1=O (stereo not given)	AI-2 QS mod -80 | JMH597 growth inactive | BB721 const-QS lum 90 | BB721 growth rt inactive | AI-2 QS JMH597 94
CC1=Nc2cc(C(=O)NCC3CCCO3)ccc2Sc2ccc(C)cc21 (stereo not given)	none
O=C(CO/N=C/c1ccc2c(c1)OCO2)Nc1cccc(Br)c1	AI-2 QS mod -89 (no result: ERp5 inh) | JMH597 growth inactive | BB721 const-QS lum 98 | BB721 growth rt inactive | AI-2 QS JMH597 98
O=C(CCc1ccccc1)Nc1ccc2c(c1)OCO2	PvdQ inh inconclusive
COCC(=O)N1C[C@H](C)[C@@H](OC)CN(C)C(=O)c2cc(NC(=O)c3cc(C)on3)ccc2OC[C@@H]1C	none (no result: AI-2 QS mod, PvdQ inh, Vif inh, PDI inh)
O=C(Cn1nnc2ccccc2c1=O)Nc1ccc(S(=O)(=O)N2CCOCC2)cc1	AI-2 QS mod -97 | JMH597 growth inactive | BB721 const-QS lum 99 | BB721 growth rt inactive | AI-2 QS JMH597 100
O=C(N[C@H]1CC[C@H](CC(=O)N2CCc3ccccc3C2)O[C@@H]1CO)C1CC1	none (no result: AI-2 QS mod, PvdQ inh, Vif inh, PDI inh)
C[C@]12CC[C@@H]3c4ccc(O)cc4CC[C@H]3[C@@H]1CC[C@@H]2OC(=O)CCC(=O)O	none
